In the library only some 5.4% were active in any assay of this set; here they are far more common.
CSC inhib: cancer stem cell inhibition | cancer stem cell-like cells viability, luminescence | inhibition, % at 7.5 µM | 300,000 tested, 1.1% active | AID 2717; in the data active = inhibition above about 75%; tested in HMLE shEcad cells
Mdm2 MdmX PPI: disrupts the human Mdm2-MdmX interaction | SaOS-2 split-luciferase Mdm2/MdmX complementation, luminescence | inhibition, % at 8 µM | 330,000 tested, 3% active | AID 485346;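 active = inhibition of at least 50% at 8 µM in the primary screen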
Target sequence (O15151 whole entry, looked up): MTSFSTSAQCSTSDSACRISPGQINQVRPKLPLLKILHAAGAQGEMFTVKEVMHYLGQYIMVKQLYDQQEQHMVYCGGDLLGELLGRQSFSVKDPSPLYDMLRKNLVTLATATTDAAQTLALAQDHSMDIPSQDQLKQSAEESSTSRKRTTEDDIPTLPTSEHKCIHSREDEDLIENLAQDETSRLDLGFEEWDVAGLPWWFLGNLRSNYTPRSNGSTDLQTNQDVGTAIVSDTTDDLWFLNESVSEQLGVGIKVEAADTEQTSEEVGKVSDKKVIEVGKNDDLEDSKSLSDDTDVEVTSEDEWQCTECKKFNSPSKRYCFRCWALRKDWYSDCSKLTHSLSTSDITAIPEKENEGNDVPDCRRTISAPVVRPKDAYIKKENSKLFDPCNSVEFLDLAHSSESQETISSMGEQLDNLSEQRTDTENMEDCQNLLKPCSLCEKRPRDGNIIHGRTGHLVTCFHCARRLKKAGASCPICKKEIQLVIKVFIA
Target sequence (Q00987 whole entry, looked up): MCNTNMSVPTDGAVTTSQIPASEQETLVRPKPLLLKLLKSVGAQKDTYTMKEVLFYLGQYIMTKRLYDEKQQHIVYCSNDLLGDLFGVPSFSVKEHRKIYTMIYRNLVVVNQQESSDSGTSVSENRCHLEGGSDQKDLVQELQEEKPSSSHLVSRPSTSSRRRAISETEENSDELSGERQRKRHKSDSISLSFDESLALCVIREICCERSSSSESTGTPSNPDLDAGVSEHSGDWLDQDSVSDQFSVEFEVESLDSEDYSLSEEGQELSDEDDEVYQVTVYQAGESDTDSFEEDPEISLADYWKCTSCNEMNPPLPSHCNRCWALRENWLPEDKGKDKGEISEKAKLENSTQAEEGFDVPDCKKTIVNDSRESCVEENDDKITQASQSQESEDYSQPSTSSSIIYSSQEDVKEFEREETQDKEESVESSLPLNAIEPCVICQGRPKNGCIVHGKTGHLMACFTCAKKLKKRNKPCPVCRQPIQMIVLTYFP
Calb FLC: affects C. albicans growth with fluconazole. C. albicans CaCi-2 (fluconazole-resistant clinical isolate) + fluconazole, Alamar Blue growth, 48 h. growth inhibition, % (test concentration not listed). 300,000 tested, 0.57% active. AID 1979;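 active = growth inhibition above about 58% in most replicates, limit read from the data, passing the limit was not always enough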;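 also: all wells also contain fluconazole at 8 µg/ml as a sub-toxic cotreatment; 0% = median of DMSO wells and 100% = median of geldanamycin control wells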
SKKanGAS inh: blocks kanamycin growth of S. pyogenes SKKanGAS strain | BacTiter-Glo, 6 h | inhibition, % at 7.5 µM | 300,000 tested, 1.3% active;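 active = mean replicate score, as percent of positive control median, at least 50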;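 also: strain carries kanamycin resistance gene driven by streptokinase promoter and grows in 40 µg/ml kanamycin; loss of luminescence reflects streptokinase promoter inhibition or plain growth inhibition; 0% = median of DMSO wells and 100% = positive control at its reference dose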
MPTP inh: blocks calcium-induced mitochondrial swelling | 360,000 tested, 1.4% active | isolated mouse mitochondria, Ca2+ swelling absorbance, 30 min | AID 602449 | inhibition, % at 10 µM;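 active = inhibition of 50% or more, scaled per plate between neutral and stimulator controls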;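 also: 0% = DMSO wells given calcium and 100% = 1 mM EGTA wells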
Beta cell apopt: blocks beta cell apoptosis | INS-1E cytokine-induced death, ATP luminescence, 48 h; percent of positive-control rescue, neutral wells zero | protection from apoptosis, % (concentration not given with the values) | 300,000 tested, 0.8% active | AID 435005;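 active = Every replicate reaches about 75%, or at least half do and their mean reaches it too, limit read from the data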;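 also: 0% = cytokine-treated negative control wells and 100% = positive control rescue; higher means more ATP so stronger rescue from cytokine killing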
Starred values were filed as active, the others as inactive; u = inconclusive; x = no result shown.

SMILES	CSC inhib	Mdm2 MdmX PPI	Calb FLC	SKKanGAS inh	MPTP inh	Beta cell apopt
CCCc1ccc(-c2cc(C(=O)N/N=C/c3ccc([N+](=O)[O-])o3)c3ccccc3n2)cc1	-13.9	21.8	1.5	96.5*	-1.5	12.1
CCc1cc2c(=O)nc3n(c2s1)Cc1ccccc1/C3=C(/O)c1ccc(F)cc1	80.7*	48.7	13.5	9.4	4.4	7.0
COC(=O)c1c(NC(=O)c2ccccc2N(C)S(=O)(=O)c2ccccc2)sc2c1CCCC2	x	x	-4.0	16.6	0.0	x
Cc1ccc(-c2c[n+]3c(n2-c2ccccc2)CCC3)cc1	-14.8	30.0	-7.7	-2.4	2.1	100.2*
O=C(Cc1csc(NC(=O)Nc2cccc(Cl)c2)n1)NCc1ccccn1	x	-35.1	1.2	86.2*	14.5	4.9
O=C(c1cc(C2CC2)nn1-c1ccccc1)N1CCN(S(=O)(=O)c2ccccc2)CC1	x	11.7	x	x	-1.6	x
COC(=O)[C@@]12C[C@@H](CC(=O)N3CCCC3)C(=O)N(Cc3ccc4c(c3)OCO4)C1=CCC(C)(C)C2	x	x	x	x	-0.2	x
Cc1nn(-c2ccccc2)c(Cl)c1C(=O)Nc1nnc(C2CCCCC2)s1	6.1	13.0	21.0	12.9	-0.4	5.6
O=C1CN2C(=Nc3ccc(Cl)cc3C2c2ccccc2)CN1 (configuration not stated)	6.0	28.5	87.5*	3.3	0.6	0.0
O=C(CCc1ccccc1)NNC(=S)NC(=O)c1ccccc1	2.7	24.1	110.1*	63.9*	6.4	3.4
O=C(NC(=S)Nc1cccc(Cl)c1N1CCCCC1)c1cccs1	99.3*	34.2	43.5	60.0*	4.0	12.2
O=C(NCc1ccc2c(c1)OCO2)c1ccccc1Cl	-4.5	-18.9	-32.0	-8.7	0.8	-0.9
COc1ccc(S(=O)(=O)NCc2ccccn2)cc1NC(=O)c1ccccc1F	51.5	42.5	-5.4	0.9	1.2	5.8
CCOC(=O)CNC(=O)N1CCCC(C(=O)c2cc(C)c(OC)c(C)c2)C1 (configuration not stated)	-15.0	21.2	26.9	-1.9	0.7	-8.7
O=C(CP(=O)(c1ccccc1)c1ccccc1)N/N=C/c1cc(Br)cc(Br)c1O	x	49.1	1.1	101.6*	-6.1	x
O=C(c1ccc(-c2ccc([N+](=O)[O-])cc2)o1)N1CCCCC1	11.2	-93.8	-10.8	-5.0	3.1	5.2
COc1cccc(CN(C)CC(=O)Nc2ccccc2C(=O)Nc2ccccc2)c1OC	26.8	33.7	u	10.6	0.1	-7.4
O=C(Nc1cccnc1)c1cccc(-c2cc3ccccc3oc2=O)c1	-7.9	-1.5	2.9	-1.5	1.6	6.3
CCOC(=O)c1c(C)oc2c1c(C(c1ccccc1)N1CCOCC1)c(O)c1ccccc12 (configuration not stated)	56.8	-20.0	58.6	66.7*	4.0	-1.4
COC(=O)c1cc(NC(=O)c2cc(-c3ccccc3Cl)oc2C(F)(F)F)ccc1N1CCOCC1	89.5*	36.4	-0.6	13.3	24.3	11.2
COc1ccc(C(=O)NNC(=S)NC(=O)c2cccs2)cc1	x	27.8	u	88.7*	1.1	11.1
Cc1cccc(NCC(=O)N/N=C/c2ccc(Br)cc2)c1	46.4	22.4	-1.9	36.7	-1.1	-4.1
CCCCNC1=CC(=O)C(NCCCC)=CC1=O	x	x	x	x	-1.5	x
N#CCCn1c(SCC(=O)Nc2ccc(N3CCOCC3)cc2)nc2ccccc21	x	12.5	30.0	-16.1	1.1	1.9
CCOC(=O)C1CCN(CC(=O)Nc2ccc(S(=O)(=O)N3CCC(C)CC3)cc2)CC1	-12.7	9.9	-6.1	-0.8	0.3	1.1
SMILES	CSC inhib	Mdm2 MdmX PPI	Calb FLC	SKKanGAS inh	MPTP inh	Beta cell apopt
CCOc1ccc(NC(=O)c2ccncc2)cc1	4.4	-4.6	15.2	-12.5	-1.7	x
Cc1ccc(-c2nnc(NC(=O)c3ccc([N+](=O)[O-])o3)o2)c(C)c1	-1.3	25.3	84.8*	69.5*	-1.4	-3.8
CCOc1ccc(NC(=O)C2CC(=O)N(c3ccc4c(c3)OCCO4)C2)cc1OCC (configuration not stated)	-7.2	15.7	-1.1	3.9	-1.3	1.8
CCCOc1cccc(-c2cc(C(=O)N/N=C/c3ccccn3)c3ccccc3n2)c1	32.8	33.0	-0.9	92.5*	1.3	24.2
CN(Cc1cnn(-c2ccccc2)c1)C(=O)c1cccc(S(=O)(=O)Nc2ccccc2F)c1	x	x	x	x	0.8	x
O=C(N/N=C/c1cc(Br)c(O)c(Br)c1O)c1ccc2c(c1)OCCO2	50.2	28.9	-23.7	17.5	-1.9	91.1*
O=C(C(c1ccccc1)c1ccccc1)N1CCC(c2nc(-c3ccccc3Cl)no2)CC1	54.4	12.8	-1.6	12.3	4.3	-10.5
O=C(CSc1nnc(CNC(=O)c2ccccc2)o1)NCc1ccccc1Cl	-5.5	6.3	1.6	17.7	-3.2	-4.8
Oc1ccc(Cl)cc1CNc1cccc2cccnc12	23.6	49.6	2.4	56.7*	1.3	64.6
Cc1ccc(C(=O)OCC(=O)N2CCCCCC2)c(O)c1	x	-67.1	x	x	-0.1	-2.8
COc1ccccc1NC(=O)Cn1cnc2c(cnn2-c2ccccc2)c1=O	-5.0	1.7	91.4*	-2.6	3.0	x
COC(=O)c1cc[n+](CC(=O)c2ccccc2)cc1	-5.2	-16.9	7.1	6.0	0.9	-2.3
CC(C)COC(=O)c1ccc2c(c1O)C(=O)c1ccccc1C2=O	21.1	-29.9	-4.4	89.6*	2.2	85.2*
CCOc1ccc2nc(NC(=O)c3cccc(-c4cc5ccccc5oc4=O)c3)sc2c1	40.5	x	8.8	10.6	-1.6	80.8*
CC(=O)O[C@H]1C[C@@]2(C)[C@@H](C[C@@H](O)[C@H]3[C@@]4(C)CC[C@@H](O)[C@@H](C)C4CC[C@@]32C)/C1=C(\CCC=C(C)C)C(=O)O (some centres not stated)	x	x	x	73.4*	-3.9	x
CC(=O)c1c(C)[nH]c(C(=O)OCC(=O)NCc2ccc(Cl)cc2)c1C	x	31.0	x	x	1.3	-4.4
CCCCC(=O)NC(=S)NNC(=O)CCc1ccccc1	-9.1	8.0	-5.6	75.5*	5.3	-1.8
O=C(Nc1ccn(Cc2c(F)c(F)cc(F)c2F)n1)c1ccc(COc2ccc(Cl)cc2Cl)o1	15.2	9.0	-17.9	50.0*	0.1	-4.4
CCOc1ccc(-n2cc(-c3ccccc3)c3c(=S)nc[nH]c32)cc1	31.9	28.4	0.5	76.8*	0.4	11.7
O=c1nccc(N/N=C/c2ccccc2O)[nH]1	8.3	32.3	7.1	12.4	-0.4	124.7*
Cc1cc(CNC(=O)c2cccc3c2C(=O)c2ccc(-c4ccc(F)cc4OCc4ccccc4)cc2S3(=O)=O)c(C(F)(F)F)o1	x	18.8	x	x	1.8	1.0

Screening results (PubChem)
